Results taken from ChEMBL document CHEMBL3988442, “University of Dundee, Small-Polar-MMV Screening Library” (2021).
The whole screen tested about 69,000 compounds, of which about 950 (1.4%) showed an effect of 50% or more. The sample as a whole holds a higher share of strong results than the screen did.

test system: Mycobacterium tuberculosis; assay: Cornell M. t heat shock assay; type: functional, organism-based; parameters: dose or concentration left out as unconfirmed; note: in the data most compounds retested in dose-response had high values

SMILES	Percent Effect
Cn1cc(CN2CCCC23CCN(C(=O)c2cccs2)CC3)cn1.O=C(O)C(F)(F)F	-13.39%
Cc1ccc2c(c1)C(NCc1nnc3n1CCCCC3)CCCO2 (stereo not given)	-13.54%
CN1CCN(Cc2cn3c(n2)CN(Cc2cccc(F)c2)CC3)CC1.O=C(O)C(F)(F)F.O=C(O)C(F)(F)F.O=C(O)C(F)(F)F	-2.625%
CC(C)N(C)CC(=O)NC1CCc2nccn2C1 (stereo not given)	-3.465%
Cl.O=C(NC1CCCC1)C1(Cc2cc(C3CCOC3)no2)CCNCC1 (stereo not given)	5.68%
O=C(N[C@H]1CCCC[C@@H]1O)c1ccc2nc(-c3ccccc3)[nH]c2c1	0.8647%
OC(CN1CCN(CC2CC2)CC1)c1ccc(Br)cc1 (stereo not given)	6.961%
Cc1ccc2c(c1)SCC(=O)N2CC(=O)N1CCCC1c1nccs1 (stereo not given)	34.79%
O=C(O)C(F)(F)F.O=C(O)C(F)(F)F.O=C(O)c1c(-c2cccnc2)ncc2c1CCN(Cc1cccnc1)C2	-14.58%
Cl.NC(CNS(=O)(=O)Cc1cccc2cccnc12)c1ccccc1 (stereo not given)	-15.27%
O=C(O)C(F)(F)F.O=C(c1cccs1)N1C[C@@H]2OCCN(CC3CCCO3)[C@@H]2C1 (stereo not given in full)	-25.16%
CSc1ccc(CN2C[C@@H]3CC[C@@](O)(c4ccc(C)cn4)[C@@H]3C2)cc1	28.36%
O=C(CSc1nnc(N2CCNCC2)s1)Nc1ccccc1.O=C(O)C(F)(F)F	-1.012%
COc1ccccc1CC(=O)NCc1c(C)nc2cc(=O)[nH]n2c1C	71.9%
O=C(O)C(F)(F)F.O=C(c1ccc(F)cc1)N1C[C@@H]2CCN(c3cccnc3)C[C@@H]2C1	-7.242%
CN(CCc1cccs1)C1CCCN(Cc2noc(C3CC3)n2)C1 (stereo not given)	32.3%
CN(Cc1cn2c(n1)CN(c1ncc(F)cn1)CC2)Cc1ccco1.O=C(O)C(F)(F)F.O=C(O)C(F)(F)F	8.494%
O=C(O)C(F)(F)F.O=C1COC2(CCN(c3ccccn3)CC2)CN1	64.38%
COc1ccc(-c2cc3nn(CC(N)=O)c(=O)n3c(C)n2)cc1	28.25%
CC(=O)N(Cc1noc(C2CC2)n1)C1CCN(Cc2ccncc2)C1 (stereo not given)	-2.088%
Cc1ccc(C2CCCN2S(=O)(=O)N(C)CCc2ccccn2)o1 (stereo not given)	69.2%
Cc1nn(C)cc1CN1CCCC1c1cccc(Nc2nccs2)n1 (stereo not given)	99.7%
CN(C)CC(=O)N1CCc2sc(C(=O)N3CCOCC3)cc21	54.7%

SMILES	Percent Effect
Cn1cccc1C(=O)N1C[C@H]2CN(CC3CC3)C(=O)[C@H]2C1	12.5%
CC(Cn1ccnc1)NCc1cc(Br)c2c(c1)OCO2.Cl (stereo not given)	-15.88%
Cc1cnc(N2CC[C@H]3[C@@H]2CCC(=O)N3c2ccccc2)nc1.O=C(O)C(F)(F)F	36.02%
CCn1c(C2CCCN2Cc2noc(C(C)(C)C)n2)nc2ccccc21 (stereo not given)	50.31%
CC[C@@H]1N(Cc2ccco2)CCC[C@]12CCC(=O)N2C.O=C(O)C(F)(F)F	-19.47%
O=C(CCc1cncc(F)c1)NS(=O)(=O)c1ccc(F)cc1F	21.56%
CN(C)CCO[C@@H]1CC[C@H]2[C@H]1OCCN2C(=O)COc1ccccc1.O=C(O)C(F)(F)F	10.1%
O=C(O)C1(Oc2ccc(Cl)cc2)CCN(C2CCOCC2)CC1	51.75%
O=C(O)C(F)(F)F.c1cnc(N2CCC3(CC2)CN(CC2CC2)c2ccccc23)nc1	54.56%
Cn1cnc(S(=O)(=O)N2CCOCC2)c1Cl	-1.938%
Cc1nn(C)c(C)c1S(=O)(=O)N1C[C@@H]2C[C@@H](C)O[C@@H]2C1.O=C(O)C(F)(F)F	3.558%
Cc1cccc(CN2CCCC2c2cccc(Nc3nccs3)n2)c1 (stereo not given)	104%
COc1ccc(CN2C[C@H]3C[C@H](C(=O)Nc4cccnc4)[C@@H](C2)O3)cc1	4.187%
Cc1cnc(CN2CCN(c3ccc4nncn4n3)C(C)C2)cn1 (stereo not given)	-3.544%
Cc1ccc(OCC(=O)N2CCCC(n3nc(C)nc3C)C2)cc1 (stereo not given)	-13.19%
Cc1ccc(C(=O)N2Cc3c(CN(C)C)nn(C)c3C2)cc1C.O=C(O)C(F)(F)F	-17.18%
COc1cccc(-c2nc(CNC(C)Cn3cccn3)cs2)c1 (stereo not given)	89.4%
CN(CCCc1cc(-c2ccc(F)cc2)n(C)n1)CC(N)=O	51.67%
Cl.NCC1CCC(c2c(C(=O)NCCO)sc3ccccc23)CC1 (stereo not given)	85.23%
Cc1cc(C)n(CC2CCCN2Cc2nc(N)c3ccccc3n2)n1 (stereo not given)	96.02%
COC(=O)CC(C)(C)CC(=O)N1CCC(C(F)(F)F)CC1	-1.161%
CCCN(CC1CC1)C(=O)CN1CCCC1c1cnn(C)c1 (stereo not given)	3.305%
O=C(O)C(F)(F)F.O=C(O)C(F)(F)F.c1cc(CO[C@H]2CC[C@H]3[C@H]2OCCN3Cc2nccs2)ccn1	-1.961%

SMILES	Percent Effect
O=C(CC1CC1)N1CC[C@H]2[C@@H]1CCC(=O)N2c1cccnc1.O=C(O)C(F)(F)F	-6.311%
O=C(O)C(F)(F)F.O=C1[C@H]2CN(C(=O)[C@H]3CCCO3)C[C@H]2CN1CCN1CCCC1	-0.06274%
CS(=O)(=O)N1CCCC1c1cccc(Nc2nccs2)n1 (stereo not given)	92.85%
O=C(NC1CC1)[C@@H]1C[C@@H]2CCN(Cc3ccoc3)C[C@@H]2O1.O=C(O)C(F)(F)F	49.9%
CN1CC(=O)N(c2ccccc2)CC12CCN(CC1CCOCC1)C2.O=C(O)C(F)(F)F.O=C(O)C(F)(F)F (stereo not given)	3.802%
CC(=O)N1CCN(Cc2ccc(C)o2)CC2(CC(=O)N(C)C2)C1.O=C(O)C(F)(F)F (stereo not given)	-2.414%
CC(=O)N1N=C(c2ccccc2)OC1C(=O)NCCc1cccc(Cl)c1 (stereo not given)	-5.794%
CCSCCNc1cc(C)nc2c(C)c(C)nn12	105.5%
Cn1cc(N2C(=O)CC[C@@H]3[C@H]2CCN3CCc2ccccc2)cn1.O=C(O)C(F)(F)F.O=C(O)C(F)(F)F	-25.96%
CS(=O)(=O)N1C[C@H]2C[C@H](C(=O)N3CCOCC3)[C@@H](C1)O2	9.276%
Cc1cc(F)ccc1N1CCC(N2C[C@@H](CN(C)C)[C@@H](CO)C2)CC1	101.8%
O=C(Nc1cnccn1)[C@@H]1C[C@H]2OCC[C@H]2N(Cc2ccsc2)C1.O=C(O)C(F)(F)F	-23.53%
Cc1ncsc1CN1CCOC(C)(C(=O)N(C)C)C1 (stereo not given)	-16.31%
Cc1ccc(CN2CCOC3(CCN(CC4CCOC4)CC3)C2)cc1.O=C(O)C(F)(F)F.O=C(O)C(F)(F)F (stereo not given)	35.27%
O=C(C1CCC1)N1CC[C@H](O)[C@@H]1Cc1cccnc1.O=C(O)C(F)(F)F	0.09339%
O=C(Nc1ccc(Cl)cn1)c1nn(C2CCS(=O)(=O)C2)c2c1CCCC2 (stereo not given)	11.75%
CN(Cc1ccnc2ccccc12)C1CCS(=O)(=O)C1.O=C(O)CC(O)(CC(=O)O)C(=O)O (stereo not given)	6.818%
COCCC(=O)N1C[C@H]2CN(Cc3cccc(C)n3)C(=O)[C@H]2C1.O=C(O)C(F)(F)F	-12.42%
O=C(C1CCCCC1)N1C[C@@H]2CCN(c3cnccn3)C[C@@H]2C1.O=C(O)C(F)(F)F	23.71%
O=C(O)C(F)(F)F.O=C(O)C(F)(F)F.c1cncc(N2CCOCC3(CCCN(Cc4cccs4)C3)C2)c1 (stereo not given)	-22.26%
O=C(c1nc(Cc2c[nH]c3ccccc23)no1)N1CCCCC1	12.78%
COCc1cncc2c1CCN(C(=O)c1cccc(C#N)c1)C2.O=C(O)C(F)(F)F	18.35%
CN1CCC/C1=N\S(=O)(=O)c1ccc(NC(=O)c2ccc(Cl)cc2)cc1	-4.489%

SMILES	Percent Effect
Cn1ccnc1C(NCc1csc(Br)c1)c1ccccc1 (stereo not given)	103.5%
Cc1cccc(NC(=O)CN2C(=O)CC(C)(C)c3ccccc32)n1	-2.777%
COCCO[C@H]1CCN(Cc2ccsc2)[C@H]1Cc1cccnc1.O=C(O)C(F)(F)F.O=C(O)C(F)(F)F	-33.79%
Cc1ccc2c(c1)OCCCC2NCc1nccn1CC(C)C (stereo not given)	101.9%
CCN1CCC(CC(=O)NCC(O)c2ccc3ccccc3c2)CC1 (stereo not given)	13.11%
O=C(O)C(F)(F)F.O=C(O)C(F)(F)F.O=C1COC2(CCN(Cc3ccncc3)CC2)CN1	-17.34%
CCOC1COC2(CCN(Cc3cccc(F)c3)CC2)C1.O=C(O)C(F)(F)F (stereo not given)	-9.066%
CS(=O)(=O)N1CCOCC2(CCN(c3ccccn3)C2)C1.O=C(O)C(F)(F)F (stereo not given)	-2.08%
CC(C)(C)OC(=O)NCC1CCCCN1Cc1ccncc1 (stereo not given)	24.03%
CS(=O)(=O)CCNCc1ccc(OCc2cscn2)cc1	-2.969%
COCC(=O)NC1CC2(CCN(Cc3ccco3)CC2)c2ccccc21.O=C(O)C(F)(F)F (stereo not given)	-0.75%
Cc1ccc(CN2Cc3nnn(C)c3C(COCc3ccccn3)C2)s1.O=C(O)C(F)(F)F.O=C(O)C(F)(F)F (stereo not given)	-10.17%
Cc1cnn(CCNCc2csc(-c3ccsc3)n2)c1	107.8%
CCOC(=O)N1CCN(c2nc(CCN)nc3sc(C)c(C)c23)CC1	82.82%
NC(=O)Cn1c(SCc2noc(-c3ccsc3)n2)nnc1C1CC1	-1.649%
Cn1cc(C(=O)NCc2cn3c(n2)CN(C2CCOCC2)CC3)cn1.O=C(O)C(F)(F)F	-17.41%
Cc1cnn(CC(=O)NCC2CCN(c3cc(Cl)ccc3C)C2)c1 (stereo not given)	0.4801%
O=C(O)C(F)(F)F.O=C(O)C(F)(F)F.O=S(=O)(c1cccnc1)N1C[C@H]2CCC[C@@]2(COc2ccccn2)C1	-13.75%
CCS(=O)(=O)NCC(=O)N1CC2(CCCC2)c2c(F)cccc21	17.06%
Cc1ccc(CN(Cc2cccnc2)C2CC(C)(C)NC(C)(C)C2)s1.O=C(O)CC(O)(CC(=O)O)C(=O)O	-4.253%
CN1CC(=O)N(c2cccc(F)c2)CC12CCN(S(C)(=O)=O)C2.O=C(O)C(F)(F)F (stereo not given)	-1.241%
